We go through 38 compounds from PubChem BioAssay (NCATS).

Inconclusive results are not listed. Where a call stands in place of a potency, no number is given. Calls of active or inactive are those of the source. Calls come from the whole dose curve; as a rule, active = well fitted inhibition curve with a large enough effect; inconclusive = small, poorly fitted or top-dose-only effect; inactive = no such curve, though single readings can be large or run the other way.

In one test the target is Single-stranded DNA cytosine deaminase (Homo sapiens) (UniProt Q9GZX7). As to the kind of experiment: Validation qHTS assay for inhibitors of Activation Induced Cytidine Deaminase (AID): AID signal (AID 1347429). The note with it: Recombinant AID, FRET ssDNA deamination with UDG, fluorescence; series mostly up to 115 µM. The method in brief: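 In this coupled qHTS, AID deaminates a FRET-labelled ssDNA substrate in the presence of UDG over 4 hr at room temperature. Compounds span up to 114 uM final.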
Chain of Single-stranded DNA cytosine deaminase (Homo sapiens) (Q9GZX7 whole entry, looked up): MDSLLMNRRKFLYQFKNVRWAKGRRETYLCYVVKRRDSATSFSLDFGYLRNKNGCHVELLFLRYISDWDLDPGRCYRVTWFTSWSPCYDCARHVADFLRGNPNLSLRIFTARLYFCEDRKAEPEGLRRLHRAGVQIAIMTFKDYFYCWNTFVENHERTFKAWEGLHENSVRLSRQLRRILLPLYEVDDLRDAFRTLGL
Consider `O=C(O)c1cc2cc(F)ccc2[nH]1`, for which the Potency entry is “inactive”.

Regarding `C=CC[C@H](N)C(=O)O`, the Potency entry was “inactive”.

Turning to `NC/C=C\C(=O)O`, the Potency entry was “inactive”.

For the compound `NC(=O)c1ccccc1`, the Potency result was “inactive”.

Take `c1ccc2nc(C3=NCCN3)ccc2c1`: the Potency entry was “inactive”.

As to `COc1cc(CNC(=O)CCCCCCC(C)C)ccc1O`, the Potency entry is “inactive”.

In the case of `Cn1cc(C(F)(F)F)nc1-c1ccc(OCC(O)CNCCOc2ccc(O)c(C(N)=O)c2)cc1` (centres undefined), the Potency result was “inactive”.

As for `CC[N+](CC)(CC)CC(=O)Nc1c(C)cccc1C`, the Potency entry is “inactive”.

Take `O=C(O)C1CN(CCCP(=O)(O)O)CCN1` (centres undefined): the Potency entry was “inactive”.

Consider `CC1CCN(CC[C@H]2CCCN2S(=O)(=O)c2cccc(O)c2)CC1`, for which the Potency result was “inactive”.

Turning to `CN(CC[C@@H](Oc1ccc(C(F)(F)F)cc1)c1ccccc1)CC(=O)O`, the Potency entry is “inactive”.

In the case of `c1ccc(C(NCc2cccnc2)(c2ccccc2)c2ccccc2)cc1`, the Potency result is “inactive”.

Turning to `CCCN(CCc1ccccc1)C1CCc2c(O)cccc2C1` (centres undefined), the Potency result is “inactive”.

On to `CC[C@@H]1Cc2cc(O)ccc2C2=C1c1ccc(O)cc1C[C@H]2CC`, for which the Potency result was “inactive”.

`O=c1ccn([C@@H]2O[C@H](COP(=O)(O)OP(=O)(O)O)[C@@H](O)[C@H]2O)c(=O)[nH]1`: the Potency entry is “inactive”.

Turning to `COc1cc([C@@H]2c3cc4c(cc3[C@H](O)C3COC(=O)[C@@H]32)OCO4)cc(OC)c1OC` (some centres undefined), the Potency result is “inactive”.

Test system in a further test: not listed separately
Kind of test: Primary qHTS for inhibitors of La Crosse Virus (LACV) - induced cell death in SH-SY5Y cells (AID 1508616).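 Note: top concentration of the series differs between compounds; higher means more rescue of cells from virus-induced death.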 The note with it: SH-SY5Y LACV cytopathicity rescue, ATP luminescence, 6 d; series mostly up to 9.63 µM. In short, it runs like this: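 Readout was luminescence from ATPLite 1step added after a 6-day LACV infection (0.01 MOI) of SH-SY5Y cells that had received pin-transferred compound 24 hr after seeding.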
As to `CN(C)C(=O)/N=N/C(=O)N(C)C`, the Potency result was “inactive”.

`Cc1cccc(C(=O)NCN2CCN(c3ccccc3C#N)CC2)c1`: the Potency result is “inactive”.

Consider `CSC(=N)N`, for which the Potency entry was “inactive”.

With `COc1ccc2c(c1)c(CC(=O)O)c(C)n2C(=O)c1ccccc1`, the Potency result was “inactive”.

On to `COc1ccc2c(c1)CCC1C2CC[C@@]2(C)C1CC[C@@H]2NCCCCCCN1C(=O)C=CC1=O` (some centres undefined), for which the Potency result is “inactive”.

Turning to `O=C(O)c1cccnc1C(=O)O`, the Potency result is “inactive”.

Consider `Cc1cc2c(cc1Cl)N(C(=O)Nc1ccnc3ccccc13)CC2`, for which the Potency result was “inactive”.

For `Nn1nnc2ccccc21`, the Potency result was “inactive”.

For `O=C(O)C1=CCCN(CCON=C(c2ccccc2)c2ccccc2)C1`, the Potency entry was “inactive”.

As for `N[C@H]1CONC1=O`, the Potency entry is “inactive”.

In the case of `N[C@@H](CS(=O)O)C(=O)O`, the Potency entry was “inactive”.

As for `O=C(OCCN1CCOCC1)C1(c2ccccc2)CCCCC1`, the Potency result is “inactive”.

Regarding `C#CCn1c(=O)c2c(ncn2C)n(C)c1=O`, the Potency result was “inactive”.

Consider `CNc1cc(NS(=O)(=O)c2ccc(N)cc2)nc(NC)n1`, for which the Potency result was “inactive”.

`CCC(=O)N1CCN(C(=O)c2ccccc2)CC1`: the Potency entry was “inactive”.

As for `CC(=O)[C@H]1CCC2C3CC=C4C[C@@H](OS(=O)(=O)O)CC[C@]4(C)C3CC[C@@]21C` (some centres undefined), the Potency entry was “inactive”.

In the case of `COc1cc(CC(=O)O)ccc1O`, the Potency entry is “inactive”.

For the compound `N[C@H](C(=O)O)c1cc(O)cc(O)c1`, the Potency result was “inactive”.

In the case of `CCCCCC[C@@H]([C@@H](C)O)n1cnc2c(N)ncnc21`, the Potency entry was “inactive”.

Consider `OC1(c2ccc(Cl)cc2)CCN(Cc2c[nH]c3ccccc23)CC1`, for which the Potency entry is “inactive”.

Consider `CC(C)[C@@H]1CC[C@@H](C)C[C@@H]1P(=O)(c1ccccc1)c1ccccc1`, for which the Potency result was “inactive”.

On to `NC[C@@H]1O[C@H](c2ccccc2)Cc2c1ccc(O)c2O`, for which the Potency entry is “inactive”.

As to `O=C(O)c1cc2cc(F)ccc2[nH]1`, the Potency entry is “inactive”.

Regarding `C=CC[C@H](N)C(=O)O`, the Potency result was “inactive”.

Take `NC/C=C\C(=O)O`: the Potency result was “inactive”.

`NC(=O)c1ccccc1`: the Potency entry is “inactive”.

Turning to `c1ccc2nc(C3=NCCN3)ccc2c1`, the Potency result is “inactive”.

As to `COc1cc(CNC(=O)CCCCCCC(C)C)ccc1O`, the Potency entry was “inactive”.

As to `Cn1cc(C(F)(F)F)nc1-c1ccc(OCC(O)CNCCOc2ccc(O)c(C(N)=O)c2)cc1` (centres undefined), the Potency result is “inactive”.

Regarding `CC[N+](CC)(CC)CC(=O)Nc1c(C)cccc1C`, the Potency result is “inactive”.

In the case of `O=C(O)C1CN(CCCP(=O)(O)O)CCN1` (centres undefined), the Potency entry is “inactive”.

Turning to `CC1CCN(CC[C@H]2CCCN2S(=O)(=O)c2cccc(O)c2)CC1`, the Potency entry was “inactive”.

For the compound `CN(CC[C@@H](Oc1ccc(C(F)(F)F)cc1)c1ccccc1)CC(=O)O`, the Potency result was “inactive”.

For `c1ccc(C(NCc2cccnc2)(c2ccccc2)c2ccccc2)cc1`, the Potency result is “inactive”.

`CCCN(CCc1ccccc1)C1CCc2c(O)cccc2C1` (centres undefined): the Potency result is “inactive”.

For `CC[C@@H]1Cc2cc(O)ccc2C2=C1c1ccc(O)cc1C[C@H]2CC`, the Potency result was “inactive”.

With `O=c1ccn([C@@H]2O[C@H](COP(=O)(O)OP(=O)(O)O)[C@@H](O)[C@H]2O)c(=O)[nH]1`, the Potency result was “inactive”.

As to `COc1cc([C@@H]2c3cc4c(cc3[C@H](O)C3COC(=O)[C@@H]32)OCO4)cc(OC)c1OC` (some centres undefined), the Potency entry is “inactive”.
